Experiment [1] can be described thus: Nuclear factor erythroid 2-related factor 2/antioxidant responsive element (Nrf2/ARE) small molecule agonists: qHTS cell viability counter screen in human keratinocytes (AID 1919968; active = well fitted curve in the direction sought with a large enough effect in the repeat runs; an effect the other way counts as inactive or inconclusive; also: nearly all actives have a fitted effect of over 55% in size; also: potency is read from the fitted curve at half-maximal effect). Summed up:
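Cytotoxicity was multiplexed with the Nrf2/ARE luciferase assay in the same wells. Stably transfected HaCaT keratinocytes were treated with test compounds for 23 h at 37 C. Cell viability was then measured by CellTiter-Fluor fluorescence.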

Experiment [2] can be described thus: Nuclear factor erythroid 2-related factor 2/antioxidant responsive element (Nrf2/ARE) small molecule agonists: luciferase reporter gene qHTS assay in human keratinocytes (AID 1919969). Also: nearly all actives have a fitted effect of over 35% in size. Also: potency is read from the fitted curve at half-maximal effect.
For experiment [3], the target named is KiSS-1 receptor (Homo sapiens) (UniProt Q969F8). The experiment in a line: Human kisspeptin (KISS1R) small molecule agonists, calcium flux assay in KISS1R-HEK293 cells (AID 1920064; active = well fitted curve in the direction sought with a large enough effect in the repeat runs; an effect the other way counts as inactive or inconclusive). Summed up: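 Agonist activity is monitored as intracellular calcium rise in engineered HEK293 cells carrying human KISS1R. Cells are dye-loaded for 1 h at 37 C before compound addition, and fluorescence is recorded for 3 min.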
On the technique in general: A change in cytosolic calcium serves as a functional read-out for many receptors and channels.

Experiment [4] can be described thus: G protein-coupled receptor (GPCR) small molecule agonists, calcium flux assay: HEK293 wild type cell line counter screen (AID 1920065). Summed up:
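Seed cells, incubate 18 h (37 C, 5% CO2); add calcium dye, 1 h at 37 C; pin-transfer compounds, ATP control or DMSO; read fluorescence 480/540 nm each second for 3 min.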

Experiment [5] can be described thus: p53 small molecule agonists, cell-based qHTS assay with human liver microsomes (AID 1963577). In outline:
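p53RE-bla cells, 4,000/well, compound added after 5 h, with human liver microsomes 0.5 mg/mL and NADPH 0.5 mg/mL final; 16 h at 37 C, then LiveBLAzer 2 h RT, fluorescence.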
On the technique in general: In qHTS, concentration-response curves come from the screen itself.

A short description of experiment [6]: p53 small molecule agonists, cell-based qHTS assay with rat liver microsomes (AID 1963578). In outline: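 p53RE-bla cells, 4,000/well, pre-incubated 5 h, then given compounds plus rat liver microsomes (0.5 mg/mL final) and NADPH (0.5 mg/mL final). Incubation 16 h at 37 C; beta-lactamase reporter read by LiveBLAzer fluorescence after 2 h at room temperature.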

A short description of experiment [7]: p53 small molecule agonists, cell-based qHTS assay with rat liver microsomes: qHTS cell viability counter screen (AID 1963580). Also: nearly all actives have a fitted effect of over 45% in size. Summed up: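 Counter screen for cytotoxicity under metabolic activation: rat liver microsomes and NADPH, 0.5 mg/mL final each, added with compounds to p53RE-bla HCT-116 cells; 16 h at 37 C, then ATP luminescence read.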
Experiment [8] addresses 5-hydroxytryptamine receptor 2A (Homo sapiens) (UniProt P28223). As to the kind of experiment: 5-hydroxytryptamine receptor 2A (HTR2A) small molecule agonists, cell-based qHTS assay (AID 1963587). Also: nearly all actives have a fitted effect of over 30% in size. In outline: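 HTR2A-CHO cells, plated 18 h at 37 C/5% CO2, dye-loaded 1 h at 37 C; compounds in DMSO added by pin tool (agonist mode). Intracellular calcium flux read as kinetic fluorescence on FDSS over 2 min at 1 s intervals.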

The target of experiment [9] is Muscarinic acetylcholine receptor M1 (Homo sapiens) (UniProt P11229). As to the kind of experiment: Cholinergic receptor muscarinic 1 (CHRM1) small molecule antagonists, cell-based qHTS assay (AID 1963588). Also: nearly all actives have a fitted effect of over 40% in size. In outline:
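Compounds were tested at 15 concentrations in three independent runs. Dye-loaded CHRM1-CHO cells were exposed 5 min at room temperature before stimulation by acetylcholine added at 50nM. Intracellular calcium was read kinetically on FDSS for 3 min.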

The target of experiment [10] is Beta-2 adrenergic receptor (Homo sapiens) (UniProt P07550). As to the kind of experiment: Adrenergic beta2 receptor (ADRB2) small molecule antagonists, cell-based qHTS assay (AID 1963592). Also: series mostly up to about 92 µM; nearly all actives have a fitted effect of over 50% in size. Summed up: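 Assay format: CHO-ADRB2 cells, 18-20hr seeding at 37C/5% CO2, then compound plus 1nM isoproterenol agonist mix for 0.5hr RT. Homogeneous time-resolved fluorescence cAMP detection after 1hr, expressed as 665/615 nm ratio.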

Experiment [11] has as its target D(2) dopamine receptor (Homo sapiens) (UniProt P14416). The experiment in a line: Dopamine D2 receptor (DRD2) small molecule agonists, cell-based qHTS assay (AID 1963594). Also: nearly all actives have a fitted effect of over 35% in size. In outline: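 HEK293 cells stably expressing DRD2 were cultured 24 h at 37 C, then given Ro20-1724 (0.1 mM final) and compounds for 10 min at room temperature. NKH477 (200nM) was then added for 30 min. cAMP was read by HTRF.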

The target is the same in experiment [12]. The experiment in a line: Dopamine D2 receptor (DRD2) small molecule antagonists, cell-based qHTS assay (AID 1963595; active = well fitted inhibition curve with a large enough effect in the signal ratio in the repeat runs, with a control signal flat; the % refers to the signal ratio). Summed up:
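Readout: HTRF cAMP, cAMP-d2 competing with cellular cAMP for anti-cAMP cryptate, read after 1 h. Cells: DRD2-HEK293. Conditions: 0.1 mM Ro20-1724, 12 nM quinpirole, 200 nM NKH477, 30 min RT.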

Experiment [13] addresses Gonadotropin-releasing hormone receptor (Homo sapiens) (UniProt P30968). The experiment in a line: Human gonadotropin-releasing hormone receptor (GnRHR) small molecule agonists, calcium flux assay in GnRHR-HEK293 cells (AID 1920063). Also: nearly all actives have a fitted effect of over 35% in size. In outline:
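Agonist activity was measured as intracellular calcium flux in HEK293 cells engineered to stably express human GnRHR. After dye loading for 1 hour at 37 C, compounds in DMSO were added and fluorescence was followed for 3 minutes.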

Experiment [14] is described as follows: p53 small molecule agonists, cell-based qHTS assay with human liver microsomes: qHTS cell viability counter screen (AID 1963579). Also: nearly all actives have a fitted effect of over 45% in size. Summed up:
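p53RE-bla cells, 4,000/well, dosed 5 hours after plating, with human liver microsomes (0.5 mg/mL final) plus NADPH (0.5 mg/mL final), 16 hours at 37 C. Viability read as CellTiter-Glo luminescence after 30 min at room temperature.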

A short description of experiment [15]: p53 small molecule agonists, cell-based qHTS assay: qHTS cell viability counter screen (AID 1963581). Also: nearly all actives have a fitted effect of over 45% in size. Summed up: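 Viability was counter-screened in parallel with the p53 agonist reporter by measuring intracellular ATP luminescence in the same HCT-116 p53RE-bla wells after 16 h compound treatment at 37 C.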
Experiment [16] is described as follows: p53 small molecule agonists, cell-based qHTS assay (AID 1963582; active = well fitted activation curve with a large enough effect in the signal ratio in the repeat runs, not every such curve was filed as active; the % refers to the signal ratio). In outline: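 Cells carrying a p53-responsive bla reporter are treated with test compounds for 16 h at 37 C; beta-lactamase activity is then detected with LiveBLAzer B/G FRET substrate after 2 h at room temperature.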
Experiment [17] addresses 5-hydroxytryptamine receptor 2A (Homo sapiens) (UniProt P28223). The experiment in a line: 5-hydroxytryptamine receptor 2A (HTR2A) small molecule antagonists, cell-based qHTS assay (AID 1963586). Also: nearly all actives have a fitted effect of over 45% in size. Summed up:
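CHO cells stably expressing human HTR2A were plated for 18 h at 37 C, then loaded with calcium dye for 1 h. Compounds were preincubated 5 min at room temperature before DOI (4 nM solution) was added. Kinetic fluorescence was read for 3 min.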

Experiment [18] deals with Muscarinic acetylcholine receptor M1 (Homo sapiens) (UniProt P11229). The experiment in a line: Cholinergic receptor muscarinic 1 (CHRM1) small molecule agonists, cell-based qHTS assay (AID 1963589). Also: nearly all actives have a fitted effect of over 35% in size. In outline:
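Cells were plated and incubated 18 h at 37 C/5% CO2, loaded with calcium dye for 1 h at 37 C, then treated with compounds in DMSO. Fluorescence was recorded kinetically at 1 sec intervals.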

A short description of experiment [19]: cAMP Responsive Elements (CRE) small molecule agonists, cell-based qHTS assay (AID 1963590). Summed up:
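Cells carrying a CRE-driven beta-lactamase reporter (HEK 293T) are seeded, incubated overnight (18 h), and treated with test compounds for 3 h at 37 C; reporter activity is then detected with a FRET substrate after 2 h at room temperature.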

Experiment [20] in a line: cAMP Responsive Elements (CRE) small molecule antagonists, cell-based qHTS assay (AID 1963591; active = well fitted inhibition curve with a large enough effect in the signal ratio in the repeat runs, not every such curve was filed as active; the % refers to the signal ratio). Summed up:
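Cells (CRE-bla HEK 293T, DMEM with 10% dialyzed FBS and 25 mM HEPES) are seeded and incubated 18 h. Compounds are added with NKH477 agonist at 0.25 uM final for 3 h, then FRET substrate for 2 h.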

Unmarked numbers belong to inactive results. Inconclusive results are not listed. Active and inactive are the calls of the source. Unless noted, calls follow the shape of the full dose curve.

Sequence of KiSS-1 receptor (Homo sapiens) (Q969F8 whole entry, looked up): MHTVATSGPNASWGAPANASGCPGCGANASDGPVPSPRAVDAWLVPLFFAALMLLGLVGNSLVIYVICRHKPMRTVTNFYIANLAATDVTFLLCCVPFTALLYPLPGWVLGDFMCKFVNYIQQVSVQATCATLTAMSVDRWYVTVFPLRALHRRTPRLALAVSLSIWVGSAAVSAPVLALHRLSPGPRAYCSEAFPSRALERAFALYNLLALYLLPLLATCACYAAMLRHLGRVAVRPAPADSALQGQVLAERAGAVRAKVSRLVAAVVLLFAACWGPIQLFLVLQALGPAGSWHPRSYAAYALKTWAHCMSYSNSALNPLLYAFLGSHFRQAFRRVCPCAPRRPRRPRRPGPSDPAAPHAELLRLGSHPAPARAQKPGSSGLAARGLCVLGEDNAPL
Sequence of D(2) dopamine receptor (Homo sapiens) (P14416 whole entry, looked up): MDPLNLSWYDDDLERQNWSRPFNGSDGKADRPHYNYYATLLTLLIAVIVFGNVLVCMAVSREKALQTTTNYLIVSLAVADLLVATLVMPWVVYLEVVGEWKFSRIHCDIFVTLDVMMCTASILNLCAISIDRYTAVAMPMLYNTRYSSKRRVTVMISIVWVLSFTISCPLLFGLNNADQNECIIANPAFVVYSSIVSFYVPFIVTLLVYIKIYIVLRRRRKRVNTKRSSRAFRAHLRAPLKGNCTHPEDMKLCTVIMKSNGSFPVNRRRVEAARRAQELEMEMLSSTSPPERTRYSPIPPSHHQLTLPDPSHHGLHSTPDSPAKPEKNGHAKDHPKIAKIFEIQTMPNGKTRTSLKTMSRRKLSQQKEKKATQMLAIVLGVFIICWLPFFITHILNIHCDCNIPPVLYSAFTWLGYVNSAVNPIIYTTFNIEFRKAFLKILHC
Sequence of Beta-2 adrenergic receptor (Homo sapiens) (P07550 whole entry, looked up): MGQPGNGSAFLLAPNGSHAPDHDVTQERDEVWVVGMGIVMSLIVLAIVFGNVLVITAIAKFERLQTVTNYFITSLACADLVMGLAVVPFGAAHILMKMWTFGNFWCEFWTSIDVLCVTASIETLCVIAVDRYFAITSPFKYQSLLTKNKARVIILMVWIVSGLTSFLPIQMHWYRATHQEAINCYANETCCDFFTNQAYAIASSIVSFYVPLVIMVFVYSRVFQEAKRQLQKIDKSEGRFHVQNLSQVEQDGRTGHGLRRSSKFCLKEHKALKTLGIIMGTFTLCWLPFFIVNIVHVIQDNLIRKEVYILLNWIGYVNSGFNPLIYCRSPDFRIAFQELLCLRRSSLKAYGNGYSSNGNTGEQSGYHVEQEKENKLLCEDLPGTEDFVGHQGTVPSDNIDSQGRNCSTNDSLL
Sequence of Gonadotropin-releasing hormone receptor (Homo sapiens) (P30968 whole entry, looked up): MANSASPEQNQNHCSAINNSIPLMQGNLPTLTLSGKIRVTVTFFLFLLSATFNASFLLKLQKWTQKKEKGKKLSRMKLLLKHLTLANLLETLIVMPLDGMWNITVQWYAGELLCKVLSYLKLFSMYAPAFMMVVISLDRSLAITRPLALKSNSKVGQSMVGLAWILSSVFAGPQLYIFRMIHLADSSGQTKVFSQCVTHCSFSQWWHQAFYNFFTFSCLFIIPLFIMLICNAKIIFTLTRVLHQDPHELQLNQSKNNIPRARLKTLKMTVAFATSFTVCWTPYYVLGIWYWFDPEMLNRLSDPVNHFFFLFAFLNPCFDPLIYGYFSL
Sequence of 5-hydroxytryptamine receptor 2A (Homo sapiens) (P28223 whole entry, looked up): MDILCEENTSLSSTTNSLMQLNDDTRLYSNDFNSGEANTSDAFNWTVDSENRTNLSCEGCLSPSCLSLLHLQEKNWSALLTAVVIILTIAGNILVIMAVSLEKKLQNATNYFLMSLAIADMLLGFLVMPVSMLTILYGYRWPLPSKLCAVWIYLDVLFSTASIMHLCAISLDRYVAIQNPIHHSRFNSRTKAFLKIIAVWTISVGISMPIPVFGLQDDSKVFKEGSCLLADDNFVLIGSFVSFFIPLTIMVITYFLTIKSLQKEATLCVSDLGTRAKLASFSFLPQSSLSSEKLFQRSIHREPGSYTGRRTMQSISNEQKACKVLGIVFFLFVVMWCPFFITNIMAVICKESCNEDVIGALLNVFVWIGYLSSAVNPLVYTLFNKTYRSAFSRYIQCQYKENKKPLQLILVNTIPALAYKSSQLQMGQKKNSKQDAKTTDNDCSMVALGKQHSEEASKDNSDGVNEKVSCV
Sequence of Muscarinic acetylcholine receptor M1 (Homo sapiens) (P11229 whole entry, looked up): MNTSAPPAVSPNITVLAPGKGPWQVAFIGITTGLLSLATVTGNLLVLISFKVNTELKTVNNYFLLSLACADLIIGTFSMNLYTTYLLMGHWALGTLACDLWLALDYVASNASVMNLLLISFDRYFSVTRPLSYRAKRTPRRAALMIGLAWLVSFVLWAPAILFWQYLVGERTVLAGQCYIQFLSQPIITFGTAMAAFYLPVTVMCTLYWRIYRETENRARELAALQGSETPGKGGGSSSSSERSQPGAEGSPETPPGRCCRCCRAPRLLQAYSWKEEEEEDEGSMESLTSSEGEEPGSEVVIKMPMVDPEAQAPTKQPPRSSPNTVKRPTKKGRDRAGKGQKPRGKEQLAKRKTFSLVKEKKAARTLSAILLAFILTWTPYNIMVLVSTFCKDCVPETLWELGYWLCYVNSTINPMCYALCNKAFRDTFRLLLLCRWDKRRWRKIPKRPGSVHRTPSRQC

For the compound `C=CC(=O)OCCOCCOC(=O)C=C`, the Potency in experiment [1] is 54.7 µM (active); in [2] it was 24.4 µM (active). In addition, the result in experiment [3] and in experiment [4] was inactive. In addition, the Potency result in experiment [5], in experiment [6], in experiment [7], in [8], in experiment [9] and in experiment [10] was “inactive” in each case. Further, the Potency entry in experiment [11] and in experiment [12] was “inactive” each time.
Turning to `CC1=C(C)C(=O)C(C(CCCCCC(=O)O)c2ccccc2)=C(C)C1=O` (stereo not drawn), the Potency result in experiment [1], in experiment [13], in experiment [5], in [6], in experiment [14] and in [7] was “inactive” in each case. For the same compound, the Potency entry in experiment [15], in [16], in experiment [17], in experiment [8], in [18] and in experiment [19] was “inactive” each time. Further, the Potency entry in experiment [10], in experiment [11] and in experiment [12] was “inactive” in each case. Further, the outcome in experiment [3] and in experiment [4] was inactive.
As for `CC1=C(CC=O)C(C)(C)CCC1`, the Potency result in experiment [1], in experiment [13], in experiment [5], in [6], in experiment [14] and in experiment [7] was “inactive” in each case. In addition, the Potency entry in experiment [15], in [16], in experiment [17], in [8], in [9] and in [18] was “inactive” each time. Besides, the Potency entry in [19], in experiment [20], in [10], in experiment [11] and in experiment [12] was “inactive” each time. Further, the outcome in [3] and in experiment [4] was inactive.
For the compound `CN(C)CCN(Cc1ccsc1)c1ccccn1`, the Potency entry in [1], in experiment [13], in experiment [5], in [6], in experiment [14] and in [7] was “inactive” in each case. Moreover, the Potency result in experiment [15], in experiment [16], in [8], in experiment [9], in experiment [18] and in [19] was “inactive” each time. Moreover, the Potency result in experiment [20], in experiment [10], in experiment [11] and in experiment [12] was “inactive” throughout. Moreover, the result in experiment [3] and in experiment [4] was inactive.
For the compound `CCOC(=O)C(=O)OCC`, the Potency entry in experiment [1], in [2], in experiment [5], in [6], in experiment [14] and in [7] was “inactive” throughout. Further, the Potency entry in experiment [16], in experiment [17], in experiment [8], in experiment [9], in experiment [18] and in experiment [19] was “inactive” each time. In addition, the Potency result in experiment [20], in experiment [10], in experiment [11] and in [12] was “inactive” throughout. Further, the outcome in experiment [4] was inactive.
As for `C[Si]1(C)O[Si](C)(C)O[Si](C)(C)O1`, the Potency result in experiment [1], in experiment [13], in experiment [5], in experiment [6], in [14] and in [7] was “inactive” in each case. The Potency entry in experiment [15], in experiment [16], in [17], in [8], in experiment [9] and in experiment [18] was “inactive” in each case. For the same compound, the Potency result in experiment [19], in experiment [20], in experiment [10], in experiment [11] and in [12] was “inactive” in each case. For the same compound, the result in [3] and in experiment [4] was inactive.
With `CN(C)[C@@H]1C(=O)C(C(=O)NCN2CCCC2)=C(O)[C@@]2(O)C(=O)C3=C(O)c4c(O)cccc4[C@@](C)(O)C3C[C@@H]12` (stereo partly drawn), the Potency entry in [1], in experiment [2], in [6], in experiment [7], in [15] and in experiment [16] was “inactive” in each case. Also, the Potency entry in [17], in experiment [8], in experiment [9], in experiment [18], in [19] and in [20] was “inactive” each time. Also, the Potency entry in [10], in experiment [11] and in experiment [12] was “inactive” each time. In addition, in experiment [4], the outcome was inactive.

For the origin of these results see PubChem BioAssay (Tox21).
